Measurements reported in the supplement of paper PMC10849652.
Targets with a hit are over-represented here; the source holds about 8,800 in all. About 0.5% of all pairs of compound and target were hits.

Legend:
Assay in all cases: log2 fold change, soluble protein after heating vs DMSO (PISA); higher = thermal stabilisation; K562 lysate, 10 uM; active = over 0.2 and 3.5 SD of the protein, either way, in both replicates (recomputed)
[1] = compound: NCC(=O)Nc1ccc(-n2nc(C(F)(F)F)cc2-c2ccc3c(ccc4ccccc43)c2)cc1
How it was run: (§1)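 Log-two fold change in thermal stability relative to solvent controls is reported from duplicates. For each sample, crude K562 extract from dounce-homogenised pellets in PBS pH 7.4 with 1 mM MgCl2, at 1 mg/mL protein, was treated with 10 μM compound for 30 min. Aliquots heated for 3 min across 48°C-58°C were pooled, brought to 0.5% NP-40 at 4°C and cleared at 21,000xg for 90 min. The supernatant was quantified by TMTpro 16plex LC-MS/MS with channel sums equalised.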

vorinostat = compound: O=C(CCCCCCC(=O)Nc1ccccc1)NO [vorinostat]
How it was run: as §1

silmitasertib = compound: O=C(O)c1ccc2c(c1)nc(Nc1cccc(Cl)c1)c1ccncc12 [silmitasertib]
How it was run: as §1

[2] = compound: O=C1NC(=O)C(c2cnc3ccccn23)=C1c1cn2c3c(cc(F)cc13)CN(C(=O)N1CCCCC1)CC2
How it was run: as §1

entospletinib = compound: c1cn2cc(-c3ccc4cn[nH]c4c3)nc(Nc3ccc(N4CCOCC4)cc3)c2n1 [entospletinib]
How it was run: as §1

Chain of UniProt O94762 (O94762 whole entry, looked up): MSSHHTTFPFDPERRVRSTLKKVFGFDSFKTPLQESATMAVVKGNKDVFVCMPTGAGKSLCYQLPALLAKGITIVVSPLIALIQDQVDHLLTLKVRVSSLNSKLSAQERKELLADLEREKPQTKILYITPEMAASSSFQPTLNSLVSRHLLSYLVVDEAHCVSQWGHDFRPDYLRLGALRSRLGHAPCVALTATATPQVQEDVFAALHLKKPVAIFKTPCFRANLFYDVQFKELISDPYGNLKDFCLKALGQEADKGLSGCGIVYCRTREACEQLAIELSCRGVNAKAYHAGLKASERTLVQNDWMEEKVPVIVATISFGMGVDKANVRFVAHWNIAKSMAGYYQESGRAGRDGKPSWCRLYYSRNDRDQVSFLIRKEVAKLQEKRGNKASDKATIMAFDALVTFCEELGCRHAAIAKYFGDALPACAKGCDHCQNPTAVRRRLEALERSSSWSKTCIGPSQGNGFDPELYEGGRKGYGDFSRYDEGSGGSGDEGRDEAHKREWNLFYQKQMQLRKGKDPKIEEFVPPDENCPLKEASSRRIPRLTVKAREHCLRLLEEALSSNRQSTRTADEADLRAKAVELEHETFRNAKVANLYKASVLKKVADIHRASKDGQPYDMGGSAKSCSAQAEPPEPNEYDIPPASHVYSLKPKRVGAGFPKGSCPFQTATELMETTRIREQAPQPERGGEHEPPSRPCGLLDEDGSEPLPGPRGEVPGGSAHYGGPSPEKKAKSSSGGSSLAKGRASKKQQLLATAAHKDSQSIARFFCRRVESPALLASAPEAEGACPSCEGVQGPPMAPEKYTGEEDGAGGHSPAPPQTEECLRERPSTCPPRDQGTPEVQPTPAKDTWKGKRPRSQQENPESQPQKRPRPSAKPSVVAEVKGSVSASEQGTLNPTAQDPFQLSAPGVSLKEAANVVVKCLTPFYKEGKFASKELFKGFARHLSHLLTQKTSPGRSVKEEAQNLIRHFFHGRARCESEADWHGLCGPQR
Chain of UniProt O15027 (O15027 whole entry, looked up): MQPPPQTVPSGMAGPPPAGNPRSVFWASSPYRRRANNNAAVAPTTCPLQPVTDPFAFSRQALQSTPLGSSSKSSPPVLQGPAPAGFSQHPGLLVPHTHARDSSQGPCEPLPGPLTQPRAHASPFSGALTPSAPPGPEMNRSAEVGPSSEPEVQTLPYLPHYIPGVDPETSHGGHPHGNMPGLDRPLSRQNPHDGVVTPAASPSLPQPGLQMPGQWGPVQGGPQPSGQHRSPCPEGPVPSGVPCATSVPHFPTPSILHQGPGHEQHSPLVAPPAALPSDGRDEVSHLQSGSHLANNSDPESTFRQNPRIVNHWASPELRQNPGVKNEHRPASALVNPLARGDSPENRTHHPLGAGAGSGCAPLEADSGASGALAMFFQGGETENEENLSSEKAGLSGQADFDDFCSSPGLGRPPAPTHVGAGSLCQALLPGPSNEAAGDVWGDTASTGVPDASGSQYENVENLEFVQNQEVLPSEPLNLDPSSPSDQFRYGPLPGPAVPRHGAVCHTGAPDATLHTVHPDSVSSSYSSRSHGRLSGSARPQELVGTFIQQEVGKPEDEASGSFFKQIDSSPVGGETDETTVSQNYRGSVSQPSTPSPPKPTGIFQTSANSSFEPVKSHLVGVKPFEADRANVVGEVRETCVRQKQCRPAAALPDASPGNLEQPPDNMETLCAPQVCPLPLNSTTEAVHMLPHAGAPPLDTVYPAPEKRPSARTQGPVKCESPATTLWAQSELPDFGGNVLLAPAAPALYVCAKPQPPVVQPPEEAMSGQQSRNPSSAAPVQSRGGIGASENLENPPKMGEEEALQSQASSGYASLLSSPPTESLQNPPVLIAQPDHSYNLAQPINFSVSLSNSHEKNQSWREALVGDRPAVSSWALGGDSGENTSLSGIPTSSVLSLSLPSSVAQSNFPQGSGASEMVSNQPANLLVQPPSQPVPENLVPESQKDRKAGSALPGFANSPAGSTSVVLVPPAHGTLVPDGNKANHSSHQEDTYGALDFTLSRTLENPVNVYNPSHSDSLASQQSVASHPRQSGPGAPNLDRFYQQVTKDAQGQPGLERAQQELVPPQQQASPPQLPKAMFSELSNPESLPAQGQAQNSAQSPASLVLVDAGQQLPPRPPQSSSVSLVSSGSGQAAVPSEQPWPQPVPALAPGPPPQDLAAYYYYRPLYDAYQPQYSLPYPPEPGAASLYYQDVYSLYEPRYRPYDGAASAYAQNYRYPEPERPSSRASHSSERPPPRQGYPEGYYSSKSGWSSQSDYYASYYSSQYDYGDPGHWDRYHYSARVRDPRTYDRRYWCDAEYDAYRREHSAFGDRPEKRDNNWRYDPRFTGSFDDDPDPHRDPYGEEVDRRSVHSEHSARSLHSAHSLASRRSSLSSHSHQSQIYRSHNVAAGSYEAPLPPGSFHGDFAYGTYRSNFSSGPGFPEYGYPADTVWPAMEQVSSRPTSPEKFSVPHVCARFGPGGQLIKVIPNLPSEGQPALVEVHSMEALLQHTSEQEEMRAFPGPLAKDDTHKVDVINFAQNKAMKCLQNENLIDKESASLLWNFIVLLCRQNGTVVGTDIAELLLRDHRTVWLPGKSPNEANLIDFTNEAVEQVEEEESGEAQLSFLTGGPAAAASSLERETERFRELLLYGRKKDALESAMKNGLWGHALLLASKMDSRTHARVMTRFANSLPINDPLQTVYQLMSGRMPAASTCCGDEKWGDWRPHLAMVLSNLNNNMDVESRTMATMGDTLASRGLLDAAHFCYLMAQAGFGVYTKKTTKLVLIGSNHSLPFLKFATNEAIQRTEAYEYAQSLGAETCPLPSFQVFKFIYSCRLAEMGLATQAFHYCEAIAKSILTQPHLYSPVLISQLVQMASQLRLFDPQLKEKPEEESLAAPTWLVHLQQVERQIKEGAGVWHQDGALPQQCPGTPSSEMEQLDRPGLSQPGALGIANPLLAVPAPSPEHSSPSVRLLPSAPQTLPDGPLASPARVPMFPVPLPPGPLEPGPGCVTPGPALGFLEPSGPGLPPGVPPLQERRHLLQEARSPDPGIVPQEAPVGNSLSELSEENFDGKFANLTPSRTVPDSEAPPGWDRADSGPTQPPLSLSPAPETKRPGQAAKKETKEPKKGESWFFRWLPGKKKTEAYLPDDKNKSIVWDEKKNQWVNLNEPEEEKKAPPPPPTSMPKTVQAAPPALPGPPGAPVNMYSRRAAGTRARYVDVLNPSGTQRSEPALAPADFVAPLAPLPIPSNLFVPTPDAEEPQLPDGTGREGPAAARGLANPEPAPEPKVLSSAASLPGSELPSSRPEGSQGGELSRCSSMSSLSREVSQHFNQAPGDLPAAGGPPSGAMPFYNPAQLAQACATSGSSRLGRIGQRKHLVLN
Chain of UniProt O75943 (O75943 whole entry, looked up): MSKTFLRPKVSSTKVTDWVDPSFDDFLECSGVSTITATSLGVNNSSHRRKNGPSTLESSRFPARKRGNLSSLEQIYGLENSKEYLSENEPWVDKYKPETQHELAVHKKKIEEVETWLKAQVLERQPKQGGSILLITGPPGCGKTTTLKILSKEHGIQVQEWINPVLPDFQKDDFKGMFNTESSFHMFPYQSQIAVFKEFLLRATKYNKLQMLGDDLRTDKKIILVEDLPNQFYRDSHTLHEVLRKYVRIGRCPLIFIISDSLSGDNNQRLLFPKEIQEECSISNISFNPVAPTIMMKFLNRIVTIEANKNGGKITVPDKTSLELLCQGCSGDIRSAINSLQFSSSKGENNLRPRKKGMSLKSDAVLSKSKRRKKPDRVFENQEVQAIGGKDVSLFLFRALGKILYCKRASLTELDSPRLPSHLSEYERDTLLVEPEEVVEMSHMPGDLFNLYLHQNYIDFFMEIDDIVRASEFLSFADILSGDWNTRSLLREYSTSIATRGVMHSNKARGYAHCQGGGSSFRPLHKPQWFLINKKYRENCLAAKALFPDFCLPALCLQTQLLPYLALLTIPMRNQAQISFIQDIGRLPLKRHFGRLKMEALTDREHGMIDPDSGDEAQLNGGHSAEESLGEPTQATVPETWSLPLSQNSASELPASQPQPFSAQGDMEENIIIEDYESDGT
Chain of UniProt P55735 (P55735 whole entry, looked up): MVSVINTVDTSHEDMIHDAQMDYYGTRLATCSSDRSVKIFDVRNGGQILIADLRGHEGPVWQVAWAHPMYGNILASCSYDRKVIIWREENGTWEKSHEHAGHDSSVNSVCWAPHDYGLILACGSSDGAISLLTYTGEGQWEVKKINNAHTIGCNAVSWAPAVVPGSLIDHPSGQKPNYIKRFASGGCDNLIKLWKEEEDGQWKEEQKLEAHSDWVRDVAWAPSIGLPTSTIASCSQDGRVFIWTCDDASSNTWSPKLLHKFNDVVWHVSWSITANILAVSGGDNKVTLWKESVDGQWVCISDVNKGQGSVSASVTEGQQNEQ
Chain of UniProt P11233 (P11233 whole entry, looked up): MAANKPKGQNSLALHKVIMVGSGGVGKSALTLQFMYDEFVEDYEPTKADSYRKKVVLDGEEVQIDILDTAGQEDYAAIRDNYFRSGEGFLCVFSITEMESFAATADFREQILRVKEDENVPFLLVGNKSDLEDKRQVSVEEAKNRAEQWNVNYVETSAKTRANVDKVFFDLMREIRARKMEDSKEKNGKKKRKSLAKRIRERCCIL
Chain of UniProt P38159 (P38159 whole entry, looked up): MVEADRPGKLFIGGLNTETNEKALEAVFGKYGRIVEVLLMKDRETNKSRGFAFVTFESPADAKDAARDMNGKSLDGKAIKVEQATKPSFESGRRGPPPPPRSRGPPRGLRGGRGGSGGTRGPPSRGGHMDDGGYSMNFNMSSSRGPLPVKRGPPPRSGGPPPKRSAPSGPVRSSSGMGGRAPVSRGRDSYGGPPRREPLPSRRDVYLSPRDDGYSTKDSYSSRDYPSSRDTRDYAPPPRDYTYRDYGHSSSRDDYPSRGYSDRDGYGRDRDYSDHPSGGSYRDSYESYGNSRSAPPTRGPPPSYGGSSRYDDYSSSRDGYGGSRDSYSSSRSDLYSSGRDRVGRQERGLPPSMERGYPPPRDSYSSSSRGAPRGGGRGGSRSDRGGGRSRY

Target | log2 fold change [1] | log2 fold change (vorinostat) | log2 fold change (silmitasertib) | log2 fold change [2] | log2 fold change (entospletinib)
RBMX (UniProt P38159) | -0.043 (inactive) | 0.065 (inactive) | 0.048 (inactive) | -0.022 (inactive) | 0.008 (inactive)
SERAC1 (UniProt Q96JX3) |  | 0.236 (inactive) | 0.155 (inactive) |  | -0.001 (inactive)
RAD17 (UniProt O75943) | -0.044 (inactive) |  |  | -0.052 (inactive) | -0.039 (inactive)
RALA (UniProt P11233) | 0.031 (inactive) | 0.129 (inactive) | -0.062 (inactive) | 0 (inactive) | -0.006 (inactive)
RBM4 isoform 3 (UniProt Q9BWF3) |  |  |  | -0.099 (inactive) | 
RNF24 isoform 2 (UniProt Q9Y225) |  | 0.918 (active) | -0.117 (inactive) | 0.016 (inactive) | 
RBM8A (UniProt Q9Y5S9) | -0.113 (inactive) | 0.103 (inactive) | 0.042 (inactive) | -0.046 (inactive) | -0.019 (inactive)
RBBP7 isoform 2 (UniProt Q16576) | -0.043 (inactive) | 0.03 (inactive) | -0.012 (inactive) | -0.068 (inactive) | 0.024 (inactive)
RALGAPB isoform 3 (UniProt Q86X10) |  |  |  |  | -0.045 (inactive)
RNPC3 (UniProt Q96LT9) |  | -0.488 (active) | 0.145 (inactive) | 0.036 (inactive) | 
RTTN (UniProt Q86VV8) | -0.14 (inactive) | -0.607 (active) | 0.138 (inactive) |  | 0.053 (inactive)
RYR1 (UniProt P21817) |  | 0.066 (inactive) | -0.017 (inactive) | -0.069 (inactive) | 0.101 (inactive)
ROBO2 isoform 3 (UniProt Q9HCK4) |  | 0.136 (inactive) | -0.019 (inactive) | -0.042 (inactive) | 
SEC13 isoform 3 (UniProt P55735) | -0.01 (inactive) | -0.115 (inactive) | 0.021 (inactive) | -0.045 (inactive) | -0.001 (inactive)
RLIM (UniProt Q9NVW2) |  |  |  | 0.289 (inactive) | 
RAB1B (UniProt Q9H0U4) | 0.025 (inactive) | 0.186 (inactive) | 0.007 (inactive) | -0.039 (inactive) | -0.011 (inactive)
RUFY2 isoform 1 (UniProt Q8WXA3) | -0.009 (inactive) |  |  | -0.129 (inactive) | -0.014 (inactive)
RPL8 (UniProt P62917) | -0.041 (inactive) | 0.12 (inactive) | 0 (inactive) | 0.089 (inactive) | -0.006 (inactive)
RECQL5 (UniProt O94762) | -0.063 (inactive) | -0.307 (active) | -0.094 (inactive) | 0.03 (inactive) | 0.024 (inactive)
RBM45 (UniProt Q8IUH3) |  |  |  | 0.093 (inactive) | 
SEC16A isoform 5 (UniProt O15027) | 0.053 (inactive) | -0.281 (active) | 0.008 (inactive) | -0.029 (inactive) | -0.015 (inactive)
RNF17 (UniProt Q9BXT8) |  | -0.016 (inactive) | -0.021 (inactive) | -0.106 (inactive) | 0.107 (inactive)
RASA3 (UniProt Q14644) | -0.022 (inactive) | -0.361 (active) | -0.08 (inactive) | -0.015 (inactive) | 0.017 (inactive)
